Compounds with a hit are over-represented: about 4.2% of the library has one in this group of screens.
Sfp inh: blocks B. subtilis Sfp PPTase activity. Q9F4F7. Biochemical Sfp PPTase activity, qHTS. Potency, µM, hits mostly inhibitors. actives 3.5% (n = 310,000). AID 1490;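 also: the enzyme is Sfp with the accession as filed and its product quenches rhodamine fluorescence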
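Compounds were incubated with enzyme (final 15 nM) for 15 min at room temperature before substrate addition started the reaction. Fluorescence at 525 nm excitation, 598 nm emission was recorded immediately and after 30 minutes.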
uPA surface inh: blocks generation of uPA at the cell surface | cell surface uPA generation assay, qHTS | Potency, µM (series often up to 38.3 µM), hits mostly inhibitors | actives 0.31% (n = 330,000); active = well fitted inhibition curve with a large enough effect; inconclusive = small, poorly fitted or top-dose-only effect; inactive = no such curve, though single readings can be large or run the other way; tested in mouse RAW 264.7 cells; also: nearly all actives have a fitted effect of over 55% in size
ClpP mod: qHTS Assay for Activators of ClpP. ATP-dependent Clp protease proteolytic subunit (Bacillus subtilis (strain 168)), P80244. purified B. subtilis ClpP, FRET peptide cleavage, 20 min. Potency, µM (top dose mostly 57.5 µM). actives 1.9% (n = 340,000). AID 651965, 2013; active = well fitted falling curve with a large enough effect; inconclusive = small, poorly fitted or top-dose-only effect; inactive = no such curve, though single readings can be large or run the other way; also: the source files actives as falling curves though it sought activators and does not explain the sign; nearly all actives have a fitted effect of over 65% in size
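Purified B. subtilis ClpP, 10 microg/mL final in Tris/HCl pH8 with KCl, BSA, glycerol and Tween-20, cleaved an Abz/nitrotyrosine-quenched decapeptide. Fluorescence (ex 320, em 430) was read at 0 and 20 min at room temperature. Delta was normalized to 5.8 microM ADEP and DMSO/no-enzyme controls.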
TCR act: activates T cell receptor signaling. primary human leukocytes, anti-CD3, IL-2 HTRF, 48 h. 330,000 tested, under 10 active. AID 504894. Potency, µM (top dose mostly 9.22 µM), usual class: activators
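Activity was scored as IL-2 release from primary human leukocytes given only a TCR signal (a-CD3 beads) plus compound for 48 hr. Detection used a two-antibody HTRF format read at 665nm.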
Numbers stand for hits; ! = not confirmed by another sample. Unless noted, calls follow the shape of the dose curve; as a rule, active = well fitted curve in the direction sought with a large enough effect; inconclusive = small, poorly fitted or top-dose-only effect, or another doubt; inactive = no such curve, though single readings can be large; an effect the other way counts as inactive or inconclusive.

Results for O=c1[nH]c2ccccc2c2oc(CCl)nc12 ?
Sfp inh: 6.31µM; uPA surface inh: inactive; TCR act: inactive

Results for COc1ccc(S(=O)(=O)NNC(=O)c2cc3c4ccccc4n(C)c3s2)cc1 ?
Sfp inh: inactive; uPA surface inh: inactive; ClpP mod: 35µM; TCR act: inactive

What do the screens show for `Oc1c(C=Nc2ccccc2)sc(=S)n1Cc1ccccc1`?
Sfp inh: inactive; uPA surface inh: inactive; TCR act: inactive

How did Cc1ccc(C(=O)N/C(=C/c2ccco2)C(=O)N2CCC(C)CC2)cc1 do in these assays?
Sfp inh: 56µM; uPA surface inh: inactive; TCR act: inactive

How did FC(F)(F)c1ccc(C2[C@H]3CN(Cc4cccnc4)[C@H](c4ccccc4)C34CC2(c2cccnc2)C4)cc1 (stereo not given in full) do in these assays?
Sfp inh: 35µM; uPA surface inh: inconclusive; ClpP mod: inactive; TCR act: inactive

What do the screens show for `COc1ccc(CN2CCN(C(=O)c3cccc4ccccc34)CC2)cc1Br`?
Sfp inh: 56µM; uPA surface inh: inactive; TCR act: inactive

Results for O=C(Nc1ccc(-c2cn3c(n2)SCC3)cc1)c1ccc2ccccc2n1 ?
Sfp inh: inactive; uPA surface inh: inactive; ClpP mod: 22µM

Results for Cc1cc(C)n(-c2nc(Nc3ccccc3)nc(-n3nc(C)cc3C)n2)n1 ?
Sfp inh: inactive; uPA surface inh: inactive; ClpP mod: inactive; TCR act: inactive

How did Cc1ccc(NC(=S)N(C)N)cc1Cl do in these assays?
Sfp inh: inactive; uPA surface inh: inactive; TCR act: inactive

How did CCc1nn(CC(=O)NCCCOC)c(=O)c2cc3occc3n12 do in these assays?
ClpP mod: inactive

Results for CCN1CCN(CCOc2ccc(Br)cc2C)CC1 ?
Sfp inh: 50.1µM; uPA surface inh: inactive; ClpP mod: inactive; TCR act: inactive

How did Cc1ccccc1C(=O)OCC(=O)NCc1ccco1 do in these assays?
uPA surface inh: inactive; ClpP mod: inactive; TCR act: inactive

Results for CC1Cc2cc(S(=O)(=O)CCC(=O)NCc3ccccc3Cl)ccc2N1C(=O)C1CC1 (stereo not given) ?
ClpP mod: inactive

What do the screens show for `CC[n+]1c(C=C2C=C(C)OC(C)=C2)sc2ccccc21`?
Sfp inh: inactive; uPA surface inh: inactive; TCR act: inactive

How did COc1cccc(NC(=O)c2cn(C3CCCCC3)c(=O)c3c2c2ccccc2n3C)c1 do in these assays?
ClpP mod: 31.6µM

How did Cc1cc(C)nc(SCc2nc3nc(C)cc(C)n3c2Br)n1 do in these assays?
Sfp inh: inactive; uPA surface inh: inactive; ClpP mod: 28µM; TCR act: inactive

What do the screens show for `CCC(C(=O)Nc1ccccc1)n1nc(-c2cc(C)ccc2C)ccc1=O` (stereo not given)?
ClpP mod: inactive

How did CC1=C(N2CCCCC2)CCC1=O do in these assays?
uPA surface inh: inactive; ClpP mod: inactive; TCR act: inactive

Results for CCCCC(CC)CNC(=O)CN1C(=O)CSc2ccc(S(=O)(=O)N3CCOCC3)cc21 (stereo not given) ?
ClpP mod: inactive

How did Cc1cc(C)cc(OC(=O)c2cc(-c3ccc4c(c3)OCCO4)on2)c1 do in these assays?
ClpP mod: 32µM

What do the screens show for `O=C(CSc1nnc(CCCN2C(=O)c3cccc4cccc(c34)C2=O)n1-c1ccccc1)N1CCN(CCO)CC1`?
Sfp inh: inactive; uPA surface inh: inactive; ClpP mod: 14µM; TCR act: inactive

Results for O=C(CSc1nnc(Cn2c(=O)sc3ccccc32)n1-c1ccccc1)N1CCOCC1 ?
Sfp inh: 56µM; ClpP mod: inactive; TCR act: inactive

Results for O=C(Oc1nsnc1N1CCOCC1)N(c1ccccc1)c1ccccc1 ?
Sfp inh: inactive; uPA surface inh: inactive; ClpP mod: inactive; TCR act: inactive

How did Nc1nc(C2C(=O)CCCC2=O)cs1 do in these assays?
Sfp inh: 56µM; ClpP mod: inactive; TCR act: inactive

What do the screens show for `CCOC(=O)c1c(NC(=O)c2ccccc2C(=O)O)sc2c1CCCC2`?
Sfp inh: inactive; uPA surface inh: inactive; ClpP mod: inactive

What do the screens show for `O=C(OCC#CCSc1nnc(-c2cccc3ccccc23)o1)c1ccc(Br)cc1`?
uPA surface inh: inactive; TCR act: inactive

Results for COC(=O)c1cccc(CC2(C)C(=O)Nc3ccc(OC(F)(F)F)cc32)c1 (stereo not given) ?
ClpP mod: inactive

Results for COc1ccc(C)cc1-n1cnc2cc(C(=O)NC3CCCCCC3)ccc21 ?
ClpP mod: inactive

How did O=C(O)c1cccc(-n2cccc2/C=C2/NC(=O)N(c3ccc(Cl)cc3)C2=O)c1 do in these assays?
Sfp inh: 14.1µM; uPA surface inh: inactive; TCR act: inactive

Results for CC(NC(=O)c1ccc(Cn2c(=O)c3cccn3c3cccnc32)cc1)c1ccccc1 (stereo not given) ?
ClpP mod: inactive

What do the screens show for `Cc1ccc(C)c(C(O)c2ncc(-c3cccc(C(F)(F)F)c3)[nH]2)c1` (stereo not given)?
ClpP mod: inactive

Results for CN1CCN(CCCNC(=O)c2ccc(/C=C3\Sc4ccccc4N(Cc4ccccc4F)C3=O)cc2)CC1 ?
Sfp inh: 40µM; uPA surface inh: inconclusive; ClpP mod: inactive; TCR act: inactive

Results for COc1ccc(-c2nc(-c3ccccc3)c(-c3ccccc3)[nH]2)cc1Br ?
ClpP mod: inactive

What do the screens show for `COc1ccccc1NC(=O)COc1ccc(Br)cc1CO`?
Sfp inh: inactive; ClpP mod: inactive; TCR act: inactive

Results for C/C(=N\NC(N)=S)c1ccc(-n2ccnc2)cc1 ?
Sfp inh: 79µM; uPA surface inh: inactive; ClpP mod: inactive; TCR act: inactive

How did CC(C)Cc1nnc(NC(=O)C2=COCCO2)s1 do in these assays?
uPA surface inh: inactive; ClpP mod: inactive; TCR act: inactive

How did CCOc1ccc(NC(=O)CC2C(=O)N(c3ccccc3)C(=O)N2Cc2ccco2)cc1 (stereo not given) do in these assays?
Sfp inh: inactive; uPA surface inh: inactive; ClpP mod: 25µM

What do the screens show for `COc1cc(O)c(C(CC(=O)N2CCN(c3ccccc3)CC2)c2ccc(N(C)C)cc2)c(OC)c1` (stereo not given)?
Sfp inh: 89µM!; uPA surface inh: inactive; ClpP mod: inactive; TCR act: inactive

What do the screens show for `COc1cc(/C=C2/C(=O)N(c3ccccc3)N=C2C)ccc1OS(=O)(=O)c1ccccc1`?
Sfp inh: inactive; TCR act: inactive

Source: PubChem BioAssay (National Center for Advancing Translational Sciences (NCATS))
